This is an account of results in PubChem BioAssay (Tox21).

Results filed as inconclusive are left out. Where a call stands in place of a potency, no number is given. Active and inactive are the calls of the source. Calls come from the whole dose curve; as a rule, active = well fitted cell-killing curve with a large enough effect in the repeat runs; inconclusive = weak or mixed curves; inactive = flat fitted curve, though single readings scatter.
Potency is the fitted concentration of half-maximal effect.

The assay can be described thus: qHTS assay to identify small molecule antagonists of the estrogen related receptor (ERR) signaling pathway - cell viability counter screen (AID 1224818).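 Note: viability measured after 17.5 h of compound exposure.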 The conditions noted are these: ERR reporter cell line viability counter screen; series mostly up to 46.1 µM. In a few lines: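 ERR cells, 2,000/well; 6 h settle at 37 C/5% CO2; compound pin transfer (DMSO); 17.5 h at 37 C; CellTiter-Fluor, 30 min, fluorescence read.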
For orientation: qHTS replaces the single test concentration by a dilution series.
For the compound `CN1Cc2sccc2C(c2ccc(O)c(O)c2)C1` (stereo not drawn), the Potency result is “inactive”. Consider `CC(C)COC(=O)OCN1C(=O)CN(CCN2CC(=O)N(COC(=O)OCC(C)C)C(=O)C2)CC1=O`, for which the Potency result was “inactive”. `c1ccc2c(c1)CCC[C@H]2Nc1nc2ccccc2[nH]1`: the Potency entry was “inactive”. As for `O=C(Nc1nc2ccccc2n1CCN1CCOCC1)c1cccc([N+](=O)[O-])c1`, the entry is “inactive”; as for `O=Nc1c(-c2c(O)[nH]c3cc(Br)ccc23)[nH]c2ccccc12`, 16.2 µM (active). For the compound `CC#CCOC(=O)c1c(C)nc2sc3c(c2c1N)CCC(O)C3` (stereo not drawn), the Potency result was “inactive”.

Take `CCCCS(=N)(=O)CC[C@H](N)C(=O)O` (stereo partly drawn): the Potency entry was “inactive”.

As for `O=c1ccc2ccc(O)c(O)c2o1`, the Potency result was “inactive”. As to `C[C@@H](N)C1CCC(C(=O)Nc2ccncc2)CC1` (stereo partly drawn), the Potency result is “inactive”. Take `c1ccc(C(NCc2cccnc2)(c2ccccc2)c2ccccc2)cc1`: the Potency entry was “inactive”. In the case of `Oc1ccc2ccccc2c1SSc1c(O)ccc2ccccc12`, the Potency entry is “inactive”.

`Nc1nc2c(cnn2CCc2ccccc2)c2nc(-c3ccco3)nn12`: the Potency entry was “inactive”. The value for `Cc1nn(-c2ccccc2)c(C)c1/C=N/N1CCN(Cc2ccccc2)CC1` was “inactive”; that for `NCCCCCCCCCCN` was “inactive”.

For the compound `COc1ccc(CCn2nnnc2C2(c3ccc(C)cc3)CC2)cc1`, the Potency result was “inactive”.

For the compound `COc1cccc(OC)c1OCCNCC1COc2ccccc2O1` (stereo not drawn), the Potency result is “inactive”. As for `Cn1c(=O)c2[nH]c(C3CCCC3)nc2n(C)c1=O`, the Potency entry was “inactive”. Regarding `Clc1ccc(N2CCN(Cc3c[nH]c4ncccc34)CC2)cc1`, the Potency entry is “inactive”. As for `OC1(c2ccc(Cl)cc2)CCN(Cc2c[nH]c3ccccc23)CC1`, the Potency result is “inactive”. As for `CN(C)C(=O)[C@H](O)[C@H](Cc1ccccc1)NC(=O)c1cc2cc(Cl)ccc2[nH]1`, the entry is “inactive”; as for `Nc1nc(OCC2CCCCC2)c2[nH]cnc2n1`, “inactive”. For `NCC(O)(CS(=O)(=O)O)c1ccc(Cl)cc1` (stereo not drawn), the Potency result is “inactive”.

As to `OC[C@H]1O[C@@H](n2cnc3cncnc32)[C@H](O)[C@@H]1O`, the Potency result is “inactive”. The value for `CNC(=O)[C@H]1O[C@@H](n2cnc3c(NCc4cccc(I)c4)ncnc32)[C@H](O)C1O` (stereo partly drawn) was “inactive”. For the compound `O=C1NC(=O)C(c2ccccc2[N+](=O)[O-])=C1Nc1ccc(O)c(Cl)c1`, the Potency result was “inactive”. As for `N[C@H](CCCP(=O)(O)O)C(=O)O`, the entry is “inactive”; as for `O=c1[nH]c2cc(C(F)(F)F)ccc2n1-c1cc(C(F)(F)F)ccc1O`, “inactive”; as for `O=C(c1ccc2c(c1)OCCO2)N1CCCCC1`, “inactive”. Turning to `O=C(O)c1ccccc1Nc1cccc(OCc2ccc3ccccc3n2)c1`, the Potency result is “inactive”. In the case of `O=c1[nH]c(=S)[nH]c(-c2ccccc2)c1Cc1c(O)ccc2ccccc12`, the Potency result was “inactive”. The value for `c1ccc(CN2CCC3(CCCc4ccccc43)CC2)cc1` was “inactive”; that for `COc1cc(/C=C(\C#N)C(=O)c2ccc(O)c(O)c2)cc(I)c1O` was “inactive”. Consider `CC(=O)[C@H]1CCC2C3CC=C4C[C@@H](OS(=O)(=O)O)CC[C@]4(C)C3CC[C@@]21C` (stereo partly drawn), for which the Potency result was “inactive”. The value for `CC(C)(CO)Cc1cc(C(C)(C)C)c(O)c(C(C)(C)C)c1` was “inactive”. As for `NC(=Nc1ccccc1)NC(=O)c1nc(Cl)c(N)nc1N`, the entry is “inactive”; as for `Nc1nc(SCc2ccc([N+](=O)[O-])cc2)c2ncn([C@@H]3O[C@H](CO)C(O)[C@H]3O)c2n1` (stereo partly drawn), “inactive”. On to `CC(/C=C/c1cccc(Oc2ccc(F)cc2)c1)N(O)C(N)=O` (stereo not drawn), for which the Potency entry was “inactive”. `c1ccc2c(c1)CC(N1CCN(c3cccc4c3OCCO4)CC1)C2`: the Potency result is “inactive”.
